{"source": "PubChem BioAssay (NCI)", "note": "This is part of a sample that, as a whole, favours compounds with a hit. Of some 83,000 tested, about 20% had one in any assay.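 Note: values are percent growth. 100 is the growth of untreated cells, values between 100 and 0 indicate rising inhibition; between -100 and 0 indicates cell death.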 Values without a mark were called inactive. Activity calls are given as the source filed them. The calls were made as follows: active = growth percent below 10; inactive = the rest."}
{"test_system": "TK-10 renal", "assay": "NCI-60 one-dose screen, 48 h (100 = growth as untreated, 0 = no growth, -100 = all killed)", "conditions": "10 µM unless noted"}
{"smiles": "OCCn1cc(-c2nc3ccc4[nH]ncc4c3c3c2CCCC3)cn1", "growth": "16.5%"}
{"smiles": "O=C1Nc2cc(-c3ccc(NS(=O)(=O)c4ccc([N+](=O)[O-])cc4)cc3)ccc2/C1=C/c1ccc[nH]1", "growth": "-2.87% (active)"}
{"smiles": "O=C(Cn1c(-c2ccccc2)nc2ccccc21)N=Nc1c(O)[nH]c2ccc(Br)cc12", "growth": "-17.5% (active)"}
{"smiles": "Cc1nc2sccn2c1-c1nnc(SCc2ccccc2)o1", "growth": "110%"}
{"smiles": "CCC1(OC(=O)c2ccccc2SSCCOC(=O)CCCCC2SCC3NC(=O)NC32)C(=O)OCc2c1cc1n(c2=O)Cc2cc3ccccc3nc2-1", "note": "(stereo not drawn)", "growth": "94.8%"}
{"smiles": "C=CC(=O)Nc1ccc(C(=O)/C=C/c2ccc(N(C)C)cc2)c(O)c1", "growth": "23.9%"}
{"smiles": "COc1ccc(C(=O)c2cc(C(C)=O)c3c(C)cc(C)cn23)cc1", "growth": "57.4%"}
{"smiles": "Cc1ccc(S(=O)(=O)N(CCn2ccnc2[N+](=O)[O-])CCn2ccnc2[N+](=O)[O-])cc1", "growth": "98.4%"}
{"smiles": "Cc1ccc(S(=O)(=O)Nc2ccc(-c3ccc4c(c3)NC(=O)/C4=C\\c3ccc[nH]3)cc2)cc1", "growth": "98.4%"}
{"smiles": "COc1ccc2c(c1)C(=O)N(C)C2C1c2c(cc3c(c2OC)OCO3)CCN1C", "note": "(stereo not drawn)", "growth": "78.6%"}
{"smiles": "Cc1ccc(C2CC(c3ccc(NC(=O)Nc4ccccc4)cc3)=NN2c2ccc(S(N)(=O)=O)cc2)cc1", "note": "(stereo not drawn)", "growth": "-81.4% (active)"}
{"smiles": "COC(=O)c1cc(C(=O)C(Br)Br)n2c1ccc1c3ccccc3ccc12", "growth": "65.3%"}
{"smiles": "COc1ccc2c(c1)N=c1c-2cc2c(O)[nH]c(=S)n2c1=O", "growth": "73.5%"}
{"smiles": "O=Cc1cncc(-c2ccc3ncnc(N4CCc5cc(F)c(Cl)cc54)c3c2)c1", "growth": "4.74% (active)"}
{"smiles": "CC1=C(C(=O)OC(C)C)C(c2ccc(O)cc2)NC(=O)N1", "note": "(stereo not drawn)", "growth": "90.2%"}
{"smiles": "COC(=O)CSC1=C(C)C(=O)C(OC)=C(OC)C1=O", "growth": "106%"}
{"smiles": "O=C1Nc2ccccc2/C1=C/C(=O)c1cc2ccccc2oc1=O", "growth": "102%"}
{"smiles": "COC(=O)c1ccc(-c2c(-c3ccccc3)c(F)c3oc(C(=O)OC)c(N)c3c2-c2ccccc2)cc1", "growth": "114%"}
{"smiles": "COc1cc(-c2ccc3ncnc(N4CCc5ccc(Cl)cc54)c3c2)cnc1Cl", "growth": "29.5%"}
{"smiles": "Oc1cncc(-c2ccc3ncnc(N4CCc5cc(F)c(Cl)cc54)c3c2)c1", "growth": "78.8%"}
{"smiles": "Nc1cc(-c2c[nH]c3ccc(F)cc23)nc2cc(-c3c[nH]c4ccccc34)nn12", "growth": "17.3%"}
{"smiles": "C/C(=N\\Nc1ccc(S(N)(=O)=O)cc1)c1cnn(-c2cc(=O)[nH]c3ccc(Br)cc23)c1C", "growth": "146%"}
{"smiles": "O=C(Cn1c(-c2ccccc2)nc2ccccc21)N=Nc1c(O)[nH]c2ccc(Cl)cc12", "growth": "28.5%"}
{"smiles": "COC(=O)c1c(C(=O)OC)c2ccc3c4ccccc4ccc3n2c1C(=O)OC", "growth": "103%"}
{"smiles": "COc1sc(/C=N/NC(=O)c2[nH]c3ccc(Br)cc3c2-c2ccccc2)cc1Br", "growth": "64.6%"}
{"smiles": "O=C(NNC(=O)c1ccc(OCc2nc3ccc(Cl)cc3[nH]2)cc1)Nc1ccc(Cl)c(Cl)c1", "growth": "110%"}
{"smiles": "COc1ccc(NC(=O)CSc2nnc(-c3ccc(-c4nc5ccc(Cl)cc5[nH]4)cc3)o2)cc1", "growth": "112%"}
{"smiles": "O=C1Nc2ccc(F)cc2/C1=C/C(=O)c1cc2ccccc2oc1=O", "growth": "161%"}
{"smiles": "Cn1cc(-c2cc(N)n3nc(-c4c[nH]c5ccccc45)cc3n2)c2ccccc21", "growth": "-93.4% (active)"}
{"smiles": "COc1nc(N)ncc1-c1ccc2ncnc(N3CCc4cc(F)c(Cl)cc43)c2c1", "growth": "-50% (active)"}
{"smiles": "CN1CCN(C(=O)Oc2cc3c(c4ccccc24)[C@H](CCl)CN3C(=O)c2cc3cc(OCCCN4CCC4)ccc3[nH]2)[C@@H]2CSSC[C@H]21", "growth": "11.7%"}
{"smiles": "COc1ccc2[nH]cc(-c3cc4nc(-c5cn(C)c6ncccc56)cc(N)n4n3)c2c1", "growth": "78.1%"}
{"smiles": "COc1ccc(N=Nc2c(N)nn3c(-c4ccc(OC)c(OC)c4)ccnc23)cc1", "growth": "88.6%"}
{"smiles": "Cc1ccc2nc(NC(=O)Nc3cccc(Cl)c3)sc2c1", "growth": "114%"}
{"smiles": "COc1ccc(Nc2ncnc3sc4c(c23)CCN(Cc2ccccc2)C4)cc1", "growth": "109%"}
{"smiles": "O=C1/C(=C/C=C/c2ccco2)SC(=S)N1CC(=S)C1C=CS(=O)(=O)C1", "note": "(stereo not drawn)", "growth": "126%"}
{"smiles": "CC1=C(C(=O)OCc2ccccc2)C(c2cccc3ccccc23)n2c(nc3ccccc32)N1", "note": "(stereo not drawn)", "growth": "66.6%"}
{"smiles": "CN(C)c1nc(NCCNS(=O)(=O)c2ccc(C(=O)/C=C/c3ccccc3)cc2)nc(N2CCOCC2)n1", "growth": "108%"}
